# Measured values published in the supplement of paper PMC7866885, “A novel bicyclic 2,4-diaminopyrimidine inhibitor of Streptococcus suis dihydrofolate reductase” (PeerJ, 2021).
# ± gives the standard deviation.
# Test system: Streptococcus suis P1/7
# Assay: percent growth relative to DMSO control; higher = less growth inhibition
# Details: 10 µM; incubation time 18 h
# Method: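 CLSI broth microdilution: 5x10^4 CFU of Streptococcus suis (strain P1/7 or HE06) incubated with 10 µM Pathogen Box compound in cation-adjusted Mueller Hinton broth, 37 °C, 5% CO2, 18 h. Growth read as OD600 and expressed as percent of the DMSO-treated control (100%); mean ± SD of three independent experiments.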
row,SMILES,percent growth [%]
1,CC1(C)OB(O)c2ccc(C3=NOC(c4cc(Cl)c(F)c(Cl)c4)(C(F)(F)F)C3)cc21 (centres undefined),0.819 ± 0.82
2,CC1COC(Cn2cncn2)(c2ccc(Oc3ccc(Cl)cc3)cc2Cl)O1 (centres undefined),82.9 ± 29
3,Cc1nn(C)c(C)c1NS(=O)(=O)c1c(Cl)cc(-c2ccnc(N3CCNCC3)c2)cc1Cl,76.6 ± 7.2
4,CCc1nn(C)c(C(=O)NCc2ccc(Oc3ccc(C)cc3)cc2)c1Cl,91.4 ± 28
5,Cc1nn(Cc2ccccc2)c(Cl)c1C(=O)NC1CCCCCC1,93.1 ± 26
6,CO/N=C(\C(=O)OC)c1ccccc1CO/N=C(\C)c1cccc(C(F)(F)F)c1,82 ± 16
7,Cc1cccc(C(=O)Nc2ccnc(N(C)C3CCN(CC(C)C)CC3)c2)c1,67.9 ± 22
8,CO[C@@H]1CN(c2ccc(C#CC3(O)CN4CCC3CC4)c(Cc3ccccc3)n2)C[C@H]1O (some centres undefined),124 ± 50
9,O=C1O[C@@H](COc2ccon2)CN1c1cc(F)c(C2=CCN(Cc3ccccc3)CC2)c(F)c1,-0.108 ± 0.19
10,Nc1c2c(nc3sc4c(c13)CCCC4)CCCC2,97.3 ± 30
11,O=C1O[C@@H](CO)CN1c1cc(F)c(C2=CCN(Cc3ccccc3)CC2)c(F)c1,13.5 ± 23
12,Cc1cc(C2=NOC(c3cc(Cl)c(F)c(Cl)c3)(C(F)(F)F)C2)ccc1C(=O)NCc1ccc2c(c1)C(C)(C)OB2O (centres undefined),61.5 ± 40
13,CC(C)(C)C(O)C(Oc1ccc(-c2ccccc2)cc1)n1cncn1 (centres undefined),86.6 ± 29
14,CO/C=C(/C(=O)OC)c1ccccc1Oc1cc(Oc2ccccc2C#N)ncn1,80.8 ± 20
